nsP2pro primary = inhibitors of chikungunya virus nsP2 protease; Q8JUX6; AID 1964107; Potency, µM (series often up to 24.9 µM), most hits filed as inhibitors; FRET peptide cleavage, nsP2pro, fluorescence 1 h; 31,000 compounds, 1.1% hits; also: nearly all actives have a fitted effect of over 60% in size
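Recombinant nsP2pro (150 nM) was preincubated with compound 15 min at room temperature in 10 mM Tris-HCl pH 8.0, 0.01% Tween 20. Peptide 2 FRET substrate (2.5 uM) was then added and fluorescence read after 1 h. Seven-point series, up to 25 uM.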
nsP2 cell sec = cell-based CHIKV nsP2 protease inhibition, secondary | shares compounds with nsP2pro primary | cell-based CHIKV nsP2 protease reporter assay | Potency, µM (titrated, usually from 51.1 µM), hits mostly inhibitors | 450 compounds, 10% hits | AID 1964100; also: nearly all actives have a fitted effect of over 70% in size
CHIKV NSP2 FL = inhibits full-length CHIKV NSP2 enzyme; shares compounds with nsP2pro primary; Full-length CHIKV NSP2 protease enzymatic counterscreen; Potency, µM (series often up to 50.7 µM), hits mostly inhibitors; 410 compounds, 39% hits; also: nearly all actives have a fitted effect of over 65% in size
Furin counterscr = human furin inhibition, counterscreen for nsP2pro inhibitors | shares compounds with nsP2pro primary | Potency, µM (top dose mostly 50.6 µM), hits mostly inhibitors | Recombinant human furin enzymatic counterscreen, fluorogenic substrate | 410 compounds, 6% hits
nsP2 NS23 pep = blocks CHIKV nsP2 protease cleavage of endogenous NS2/3 peptide; shares compounds with nsP2pro primary; Purified CHIKV nsP2 protease, endogenous NS2/3 peptide cleavage; Potency, µM (titrated, usually from 51 µM), hits mostly inhibitors; 410 compounds, 34% hits; also: nearly all actives have a fitted effect of over 55% in size
Papain counter = inhibits papain in a CHIKV nsP2 protease selectivity counterscreen | shares compounds with nsP2pro primary | AID 1964104 | purified papain protease activity, enzymatic inhibition | Potency, µM (doses to about 51 µM), most hits filed as inhibitors | 410 compounds, 5% hits
Target sequence (P00784 whole entry, looked up): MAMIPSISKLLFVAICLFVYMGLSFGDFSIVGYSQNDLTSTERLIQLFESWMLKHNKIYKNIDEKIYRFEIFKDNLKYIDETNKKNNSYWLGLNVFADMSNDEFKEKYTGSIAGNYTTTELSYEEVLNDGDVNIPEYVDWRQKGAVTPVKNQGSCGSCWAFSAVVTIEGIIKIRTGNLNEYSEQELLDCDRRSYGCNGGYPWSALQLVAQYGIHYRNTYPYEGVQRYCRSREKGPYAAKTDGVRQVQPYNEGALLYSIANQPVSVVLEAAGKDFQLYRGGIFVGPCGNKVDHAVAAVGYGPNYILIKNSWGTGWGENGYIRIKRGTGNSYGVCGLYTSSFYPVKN
nsP2pro conf qHTS = confirmation of CHIKV nsP2 protease inhibitors; 410 compounds, 43% hits; CHIKV nsP2 protease enzymatic activity, qHTS; Potency, µM (highest dose often 25.5 µM), hits mostly inhibitors; shares compounds with nsP2pro primary; AID 1964105; also: nearly all actives have a fitted effect of over 75% in size
HCV NS3 4A cs = selectivity counter-screen for CHIKV nsP2 protease inhibitors: HCV NS3/4A; shares compounds with nsP2pro primary; HCV NS3/4A protease biochemical counterscreen; Potency, µM (titrated, usually from 50.9 µM), hits mostly inhibitors; 410 compounds, 20% hits; also: nearly all actives have a fitted effect of over 55% in size
Each line names hits and unclear results; the compound was inactive in the other large screens (follow-up assays come after a bar, where shown); ! = a repeat was not active. Shown is part of a subset that was picked to be rich in hits. Calls follow the shape of the full dose curve.

O=C1CCCCC(C(=O)NC2CCCC2)N1 (centres undefined)	none
CSc1nc(=O)c2c(n1C)NC(=O)CC2c1cc(F)cc(F)c1 (centres undefined)	none
CCN(CC)C(=O)CSc1nnc2ccc3ccccc3n12	none
N[C@@H](Cc1ccc(B(O)O)cc1)C(=O)O	none
CCCCNc1nc(Oc2ccc(=O)n(C)n2)nc(N2CCOCC2)n1	none
Cc1cc(C)nc(NC(=S)N2CCN(c3ccc(Cl)c(Cl)c3)CC2)c1	none
O=C(CSc1nnc2[nH]c(=O)cc(-c3ccccc3)n12)Nc1ccccc1C(F)(F)F	none
COc1ccc([C@H]2C[C@@H](O)[C@@H](O)[C@@H]2NS(=O)(=O)c2ccc(Cl)cc2)cc1	none
Cc1cc(CN)cc(C)c1NC(=O)c1ccc(-c2cc(Cl)ccc2Cl)o1	none
CN1CCN(c2ncc3c(n2)CCN(Cc2ccc(Br)s2)C3)CC1	nsP2pro primary inconclusive | nsP2 cell sec inconclusive | CHIKV NSP2 FL 18.3µM | Furin counterscr inactive | nsP2 NS23 pep inconclusive | Papain counter inactive | nsP2pro conf qHTS inconclusive | HCV NS3 4A cs 11.6µM
COc1cc(F)c(S(=O)(=O)N2CCCN(S(=O)(=O)c3cccc(NC(C)=O)c3)CC2)c(F)c1	none
CNC(=O)C[C@@H](N)C(=O)N[C@@H](C(=O)N[C@@H]1C(=O)N2[C@@H]1SC(C)(C)[C@@H]2C(=O)O)c1ccc(O)cc1	none
O=C1c2ccccc2NC(c2ccc(Br)o2)N1O (centres undefined)	none
COc1ccc(NC(=O)C2=C(C)Nc3ncnn3C2c2ccc(C)o2)cc1 (centres undefined)	none
COc1cccc(-c2ccc(NC(=O)C3CCCN3C(=O)CNC(C)=O)cc2)c1 (centres undefined)	none
CCC1Oc2ccccc2N(CC(=O)NCCc2ccc(OC)c(OC)c2)C1=O (centres undefined)	none
O=C(O/N=C1\c2ccccc2-c2nc3ccccc3nc21)c1ccco1	nsP2pro primary inconclusive | nsP2 cell sec inactive | CHIKV NSP2 FL 3.7µM | Furin counterscr inactive | nsP2 NS23 pep inconclusive | Papain counter 2.6µM | nsP2pro conf qHTS 3.2µM | HCV NS3 4A cs inactive
N[C@@H](Cc1ccc(OS(=O)(=O)c2ccccn2)cc1)C(=O)N1CCN(c2ccccc2)CC1	none
O=C(Nc1ccc2c(c1)CN(CCc1ccc(F)cc1)C(=O)CO2)c1c(F)cccc1F	none
CC(C)(C)OC(=O)N1CCN(c2ccc(NCc3ccc4c(c3)OCO4)cc2)CC1	nsP2pro primary inconclusive | nsP2 cell sec 6.51µM | CHIKV NSP2 FL inactive | Furin counterscr inactive | nsP2 NS23 pep inactive | Papain counter inactive | nsP2pro conf qHTS inactive | HCV NS3 4A cs inactive
NCCCC[C@H](NC(=O)[C@@H]1CCCN1C(=O)[C@@H]1CSSC[C@H](N)C(=O)N[C@@H](Cc2ccccc2)C(=O)N[C@@H](Cc2ccccc2)C(=O)N[C@@H](CCC(N)=O)C(=O)N[C@@H](CC(N)=O)C(=O)N1)C(=O)NCC(N)=O	none
COC[C@H]1CCCN1C(=O)C[C@@H]1O[C@H](CNS(C)(=O)=O)[C@@H](O)[C@H]1O	none
O=C(O)CCC=CCC[C@@H]1[C@H](N2CCCCC2)[C@@H](O)C[C@@H]1OCc1ccc(-c2ccccc2)cc1	none
CCCSc1oc(-c2cccs2)nc1S(=O)(=O)c1ccc(C)cc1	none
Cc1csc(CNc2ncnc3ccc(-c4ccc5c(c4)OCCO5)cc23)c1	none
CC1=C2CC(O)(C(C)(C)O)C(O[C@@H]3O[C@H](CO)[C@@H](O)[C@H](O)[C@H]3O)CC(C)C2CC1=O (some centres undefined)	none
CCN(CC)Cc1ccc(C(=O)N(CCc2ccccc2OC)[C@@H]2CCNC2)cc1	nsP2pro primary inconclusive | nsP2 cell sec inactive | CHIKV NSP2 FL 6.3µM | Furin counterscr inactive | nsP2 NS23 pep inactive | Papain counter inactive | nsP2pro conf qHTS inconclusive | HCV NS3 4A cs inconclusive
CCS(=O)(=O)c1ncc(Cl)c(C(=O)Nc2ccccc2)n1	none
O=C(NCc1ccccc1)c1cc2sccc2n1Cc1ccc(F)cc1	none
COCCCn1c(C)cnc1CC1CCN(C(=O)C2CCCCC2)CC1	none
CSc1ccc(CCNc2ncnc3onc(C)c23)cc1	none
C=CC(=O)N1C/C(=C\c2ccc([N+](=O)[O-])cc2)C(=O)/C(=C/c2ccc([N+](=O)[O-])cc2)C1	nsP2pro primary 3.5µM! | nsP2 cell sec inconclusive | CHIKV NSP2 FL inconclusive | Furin counterscr inactive | nsP2 NS23 pep 2.9µM | Papain counter inactive | nsP2pro conf qHTS inconclusive | HCV NS3 4A cs inactive
CC(=O)OC[C@@]12C(=O)C[C@@H](C)[C@]3(C[C@@H](c4ccoc4)O[C@H]3OC(C)=O)[C@H]1CCC[C@]21CO1	none
CN1CCc2cccc3c2[C@H]1Cc1ccc(O)c(O)c1-3	nsP2pro primary 3.1µM | nsP2 cell sec inconclusive | CHIKV NSP2 FL 26µM | Furin counterscr 23µM | nsP2 NS23 pep 16µM | Papain counter inactive | nsP2pro conf qHTS 5µM | HCV NS3 4A cs inactive
Cc1ccccc1C1=CCN(C)CC1	none
CC(C)(C)OC(=O)N1CCN(c2ccc(NCc3occc3-c3ccc(C#N)cc3)cc2)CC1	none
Cc1ccc(NC(=O)C(=O)NCC(c2cccnc2)N2CCN(C)CC2)cc1F (centres undefined)	none
COc1ccc(C2CC(=O)c3c([nH]c(C(=O)OCc4ccccc4)c3C)C2)cc1OC (centres undefined)	none
COc1cccc(-c2ccc3ncnc(NCc4cccc(C)c4)c3c2)c1	none
C[C@H](C(=O)NC1CCCC1)N(C(=O)Cn1nnc(-c2ccc3c(c2)OCO3)n1)C1CCCCC1	none
COc1nc2ccc(Br)cc2cc1[C@@H](c1ccccc1)[C@@](O)(CCN(C)C)c1cccc2ccccc12	nsP2pro primary 1.2µM | nsP2 cell sec inconclusive | CHIKV NSP2 FL inconclusive | Furin counterscr inactive | nsP2 NS23 pep inconclusive | Papain counter inactive | nsP2pro conf qHTS 7.1µM | HCV NS3 4A cs inactive
O=c1[nH]c(-c2ccc(C(F)(F)F)cc2)nc2c1CSCC2	nsP2pro primary inconclusive | nsP2 cell sec inactive | CHIKV NSP2 FL inactive | Furin counterscr inactive | nsP2 NS23 pep inactive | Papain counter inactive | nsP2pro conf qHTS inactive | HCV NS3 4A cs inactive
CN1CCCC1c1nc(C2CN(C(=O)c3ccsc3)C2)no1 (centres undefined)	none
